Compounds without any hit were thinned out: in the full panel of roughly 83,000, 20% have a hit.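 A percent growth of 40 corresponds to 60% growth inhibition; 0 means no net growth; -100 means all cells died. Active threshold: below 10.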 Values without a mark were called inactive. Active and inactive are the calls of the source.
System: MDA-MB-468 breast
Experiment: NCI-60 one-dose screen, 48 h (100 = growth as untreated, 0 = no growth, -100 = all killed)
Settings: 10 µM unless noted

Row | Structure (SMILES) | growth
1 | O=C1/C(=C/c2cc(F)cc(F)c2)Cc2cc3c(cc21)OCO3 | 8.61% (active)
2 | O=C(Nc1ccncc1)C(=O)c1cn(S(=O)(=O)c2ccc(Cl)cc2)c2ccccc12 | 19.7%
3 | Cc1ccc2oc(=O)cc(-c3cc(-c4cc5ccccc5oc4=O)nc(N)c3C#N)c2c1 | 68.7%
4 | O=C(O)CCN1CCN(c2cccc(Cl)c2)CC1 | 103%
5 | CCOC(=O)C1=C(C)N2C(=NC3=C(CCC/C3=C\c3ccc(Cl)cc3)C2c2ccc(Cl)cc2)S1 (centres undefined) | 4.45% (active)
6 | N#Cc1ccc(C(=O)CSc2nc(Nc3ccc(S(N)(=O)=O)cc3)c3ccccc3n2)cc1 | 105%
7 | O=C(Nc1cccc(-n2cc(-c3ccncc3)c(-c3ccc(O)c(Cl)c3)n2)c1)Nc1cccc(C(F)(F)F)c1 | 18.5%
8 | CCCCOc1c(N)cc(Cl)cc1C(=O)OCCN(CC)CC | 112%
9 | C[C@@H]1N=C(c2ccc(Cl)cc2Cl)Nc2nc3ccccn3c2C1=O | 53.9%
10 | CCOC(=O)c1c2c(n3ccc(NC(=O)CCN4CCCCC4)cc13)C(=O)c1ncccc1C2=O | 83.1%
11 | CCOC(=O)c1c(C)oc(C)c(C(=O)OCC)c1=O | 103%
12 | O=C1c2cc(I)ccc2Oc2cc([N+](=O)[O-])ccc2N1c1ccc(Cl)cc1F | 96.2%
13 | CC(=O)OC(c1ccccc1)C1CCOC1=O (centres undefined) | 80.8%
14 | C/C(=N\NC(=O)CSc1nc2ccccc2c(=O)n1CCc1ccc(S(N)(=O)=O)cc1)c1ccccn1 | 25.3%

From PubChem BioAssay (NCI)
